Source: PubChem BioAssay (National Center for Advancing Translational Sciences (NCATS))
TGFb SMAD3 inh: inhibitors of TGF-b signaling | HepG2 CAGA-GFP TGF-b/SMAD3 reporter, GFP fluorescence, 18 h; TGF-beta stimulated, 500 pg/mL final | Potency, µM (highest dose often 46.1 µM), for inactives: at the highest dose activity, negative = inhibition, usual class: inhibitors | 1.2% of 410,000 active; also: % is scaled to controls: 0 for no effect and ±100 for the full control effect; nearly all actives have a fitted effect of over 65% in size
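Inhibition was scored as loss of TGF-beta-induced (500 pg/mL final, 18 hours, 37 degrees C) GFP in HEPG2 cells carrying a CAGA-GFP reporter, in DMEM with 1% FBS. Well GFP was summed per cell; Activity was normalised to unstimulated and stimulated DMSO wells, then concentration-response fitting.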
HT1080 IDH1KD tx: kills HT-1080 cells with IDH1 knockdown. HT-1080 IDH1 knockdown viability, ATP luminescence, 48 h. Potency, µM (titrated, usually from 46.1 µM), for the others: at the highest dose activity, negative = toxicity, most hits filed as cytotoxic. 2% of 360,000 active. AID 686971;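 also: 0% = DMSO wells and -100% = cell-free medium wells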
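Cytotoxicity counter-line: IDH1KD HT-1080, 48 h, CellTiter-Glo. Curves classed by r2, magnitude and activity.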
HT1080NT lethal: kills 2HG-producing HT-1080-NT fibrosarcoma cells | HT-1080-NT fibrosarcoma viability, CellTiter-Glo ATP luminescence, 48 h | Potency, µM (titrated, usually from 46.1 µM), without a hit: at the top dose activity, negative = less viability, most hits filed as cytotoxic | 1.6% of 360,000 active;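 also: NT is the 2HG producing partner of a matched IDH1 knockdown line; 0% = DMSO-treated cells and -100% = media-only wells without cells; nearly all actives have a fitted effect of over 55% in size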
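Luminescent CellTiter-Glo readout after 48 hours of compound exposure at 37 degrees C defined viability of HT-1080-NT cells. Activity was normalized to DMSO wells and cell-free media wells; concentration-response curves were fitted and assigned curve classes.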
ATXN2 expr inh: ATXN2 expression inhibition | 0.72% of 360,000 active | Potency, µM (doses to about 57 µM), for inactives: at the top dose activity change, negative = inhibition, actives largely listed as inhibitors | HEK-293 ATXN2-luciferase reporter, luminescence, 24 h; also: % is scaled to controls: 0 for no effect and ±100 for the full control effect; nearly all actives have a fitted effect of over 55% in size
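qHTS (up to 57 uM final) was run with 24 h compound exposure of reporter cells at 37 °C. Each well was multiplexed: SteadyGlo luminescence measured ATXN2-luciferase expression after a fluorogenic Gly-Phe-AFC viability readout (25 uM final).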
HepG2 viability: kills HepG2 cells in TGF-b inhibitor counter-screen | Potency, µM (highest dose often 46.1 µM), for inactives: top-dose activity change, negative = cytotoxicity, actives largely listed as cytotoxic | 0.76% of 410,000 active | HepG2 CAGA-GFP viability, ATP luminescence, 18 h
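CellTiter-Glo luminescence gave cytotoxicity after 18 hours at 37 degrees C. The cells were HepG2 CAGA-GFP in 1% FBS DMEM, stimulated with 500 pg/mL TGF-beta after compound addition. %Activity was normalised to no-cell wells (complete cell-killing) and DMSO (no toxicity), and curves were fitted and classified.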
ATXN viability: cell viability loss in ATXN counter-screen; Potency, µM (series often up to 56.7 µM), usual class: cytotoxic; 0.49% of 400,000 active; S2 cells (HEK-293 line with an ATXN2-luciferase reporter) viability, CellTiter-Fluor protease fluorescence, 24 h; also: nearly all actives have a fitted effect of over 40% in size
* hit, by the source's call; i = inactive; ? = inconclusive; . = no result given; ! = not active in a repeat. In the library only some 3.8% were active in any assay of this set; here they are far more common. Calls follow the shape of the dose curve; as a rule, active = well fitted curve in the direction sought with a large enough effect; inconclusive = small, poorly fitted or top-dose-only effect, or another doubt; inactive = no such curve, though single readings can be large; an effect the other way counts as inactive or inconclusive. Potency is read from the fitted curve at half-maximal effect.

SMILES	TGFb SMAD3 inh	HT1080 IDH1KD tx	HT1080NT lethal	ATXN2 expr inh	HepG2 viability	ATXN viability
O=C(COc1ccccc1C(=O)Nc1ccccc1)Nc1ccc2ccccc2c1	.	-9%	-18%	.	.	.
O=C1[C@H]2[C@H](C=CC[C@H]2C(=O)N2CCN(c3ccccc3)CC2)CCN1Cc1ccc(Cl)c(Cl)c1	10µM*!	-5%	0%	?	-13%	?
COc1c(Cl)cc2c([nH]c3cnccc32)c1NC(=O)c1cccnc1C	.	.	.	2%	.	.
O=c1cc(CN2CCN(c3ccccc3F)CC2)c2cc3c(cc2o1)CCCC3	?	18%	4%	-14%	18µM*	i
Cc1ncc2c(c1CNC(=O)c1ccc3c(c1)OCO3)CCN(C(=O)c1cc3ccccc3n1C)C2	.	.	.	.	.	i
O=C(N/N=C(\c1ccccc1)c1ccccn1)c1ccccc1Cl	?	?	-15%	22µM*	-48%	?
O=S(=O)(c1ccc(Cl)cc1)N1CCC(c2ccncc2)CC1	6%	.	.	.	-15%	.
OC[C@@H](O)[C@H](O)[C@H](O)[C@@H](O)CO	.	.	.	13%	.	i
CCOC(=O)N1C/C(=C\c2ccccc2)C(=O)/C(=C/c2ccccc2)C1	2µM*	?	?	.	-45%	?
CCOc1ccc(OCC(=O)NCCS(=O)(=O)N2CCN(c3ccccc3F)CC2)cc1	-9%	.	.	.	-21%	.
CC/C(=N/NC(=O)c1ccc2c(c1)OCO2)c1ccccc1O	2.5µM*	23µM*	-19%	.	-39%	?
COc1ccc(CNc2nc(N)nc3nc[nH]c23)cc1	2%	.	.	.	-23%	.
O=C(CCS(=O)(=O)c1nc(-c2cccs2)cc(C(F)(F)F)n1)Nc1ccc(F)c(Cl)c1	20µM*	.	.	.	11µM*	.
C=C(c1ccc2ccccc2n1)c1cccs1	-2%	.	.	.	-2%	.
Cn1c(SCC(=O)N/N=C/c2cc([N+](=O)[O-])ccc2O)nnc1-c1ccccc1	-7%	-3%	-17%	?	0%	i
CN(C)c1ccc(CCc2ccnc3ccccc23)cc1	0%	.	.	.	-32%	.
CCc1c(C2CC2)ncn1Cc1cccc(-c2ccccc2)c1	.	16µM*	21µM*	.	.	.
CC[N+](CC)(CC)CC(=O)Nc1ccc(SC(F)F)cc1	2%	?	2%	-25%	10%	i
COc1cc(C(C)=O)ccc1OCC(=O)Nc1ccc(S(=O)(=O)N2CCCCC2)cc1	-1%	2%	0%	.	0%	?
COc1cc(-c2noc(-c3ccc(NCc4ccco4)c([N+](=O)[O-])c3)n2)cc(OC)c1OC	?	.	.	-2%	0%	i
CC1=C(C(=O)Nc2cccnc2)C(c2cccc(O)c2)n2nc(SCc3ccccc3)nc2N1 (stereo not drawn)	-4%	.	.	-8%	2%	i
CC[C@H](C)C(=O)O[C@H]1C[C@@H](C)C=C2C=C[C@H](C)[C@H](CC[C@@H]3C[C@@H](O)CC(=O)O3)[C@H]21	92%	21µM*	18µM*	5%	-43%	?
CCN(CC)CCn1c(=N)n(CC(O)COc2ccccc2C)c2ccccc21 (stereo not drawn)	.	.	.	.	-101%	.
COc1ccccc1-c1cc2nc(C)c(CCC(=O)NCc3ccc(F)cc3)c(C)n2n1	8%	6%	-1%	-24%	1%	i
O=c1cc(-c2ccco2)oc2c1ccc1ccccc12	19%	23%	9%	-9%	-77%	i
SMILES	TGFb SMAD3 inh	HT1080 IDH1KD tx	HT1080NT lethal	ATXN2 expr inh	HepG2 viability	ATXN viability
CC1CCC(C(C)C)C(OC(=O)Cn2c(-c3ccc(F)cc3)[n+](C)c3ccccc32)C1 (stereo not drawn)	8.9µM*	10µM*	18µM*	8.9µM*	-51%	?
Cc1cc(C)nc(S[C@@H]2C[C@@H](C(=O)N3CCCN(C)CC3)N(Cc3cc(F)ccc3F)C2)n1	.	.	.	.	.	i
Cc1ccccc1CN1CCc2cc([N+](=O)[O-])ccc21	-18%	-13%	-2%	?	13µM*	i
COc1cccc(S(=O)(=O)N(C)C[C@@H]2OCc3cnnn3CCCC(=O)N([C@H](C)CO)C[C@H]2C)c1	2%	-16%	19%	-5%	7%	i
CCCCN(CC)C(=O)CSc1nc2n[nH]c(C)c2c(=N)n1-c1cccc(OC)c1	4.5µM*	.	.	.	-30%	.
C[C@H](CO)N1C[C@H](C)[C@@H](CN(C)C(=O)NC2CCCCC2)Oc2c(NC(=O)Nc3ccc(C(F)(F)F)cc3)cccc2C1=O	14µM*	?	?	?	-41%	?
CSc1nc(N)nc(SCC(=O)Nc2ccc(Cl)cc2)c1C#N	?	?	?	1%	-51%	i
C=CCN1C(=O)/C(=C\C=C2\N(C)c3ccccc3C2(C)C)SC1=S	20%	3%	14%	1%	1%	?
Cn1ccnc1C(=O)c1cc(SCC(=O)NC2CC2)nc2ccccc12	-2%	1%	0%	12%	-9%	i
C(=N\N=C\c1ccccn1)/c1ccccn1	-15%	19%	29%	-7%	-17%	i
Cc1ccc(/C=N/Nc2nncn2N)cc1	11µM*	?	?	-12%	i	i
COc1cc(OC)c(/C=C/c2ccc3ccccc3[n+]2C)c(OC)c1	6%	.	.	.	-18%	.
CC1=CC(=O)C=CC1=Nc1ccc(N(C)C)cc1	25µM*	?	?	?	-91%	?
O=C(COC(=O)COc1ccccc1)Nc1ncc([N+](=O)[O-])s1	-5%	-3%	4%	11%	3%	i
CCOC(=O)c1ccc(-c2ccc(/C=N/NC(=O)c3cncc(Br)c3)o2)cc1	1%	13%	13%	42%	-2%	.
Cc1cc(NC(=O)CSc2nc(-c3ccco3)cc(C(F)(F)F)n2)no1	32%	0.52µM*	0.58µM*	-22%	14%	?
CCOc1ccccc1CNC(=O)c1ccc2c(c1)sc1nc(-c3cccc(OC)c3)cn12	-1%	.	.	.	-15%	.
COc1ccc(/C=C/C(=O)c2cc(F)ccc2OC(=O)c2ccccc2C)cc1OC	?	3.3µM*	1.3µM*	-12%	-77%	?
